Source: PubChem BioAssay (EPA / NIEHS)
Where “and” joins values, the source holds several entries; their conditions need not be identical. Equal entries are not always repeated. The source holds several records for some structures; these can differ, active in one and inactive in another. Calls of active or inactive are those of the source. How the source made its calls: active means hit-call score of the fitted dose curve at least 0.9, where 1 is the maximum; inactive means score below 0.9.

Key:
Conditions in all cases: mRNA level, 48 h; actives raise or lower the signal
[1] = read-out: Bcl-2 (BAD) gene, BAD (gene 572); assay: LTEA_HepaRG_BAD: Life Technologies and Expression Analysis (LTEA) Assay for Bcl-2 (BAD) gene using HepaRG (AID 2283469)
Procedure, shortened: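 BAD transcript change, measured by qRT-PCR against three housekeeping genes and fitted in both directions relative to 0.5% DMSO, after 48 h chemical treatment of human HepaRG liver cells at concentrations up to 100 uM.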

[2] = read-out: Bcl-2 (BAX) gene, BAX (gene 581); assay: LTEA_HepaRG_BAX: Life Technologies and Expression Analysis (LTEA) Assay for Bcl-2 (BAX) gene using HepaRG (AID 2283470)
Procedure, shortened: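 HepaRG (human liver), 48 h exposure, duplicate wells. 8-pt curve, half-log from 100 uM, 0.5% DMSO. BAX transcript by TaqMan qRT-PCR; ACTB/GAPDH/POLR2A normalization; gain or loss vs DMSO baseline.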

[3] = read-out: adenosine kinase (ADK) gene, ADK (gene 132); assay: LTEA_HepaRG_ADK: Life Technologies and Expression Analysis (LTEA) Assay for adenosine kinase (ADK) gene using HepaRG (AID 2283471)
Procedure, shortened: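 Following 48 h exposure of HepaRG cells in 0.5% DMSO (top concentration 100 uM, duplicate wells), ADK mRNA induction or suppression was measured by qRT-PCR, normalised to ACTB/GAPDH/POLR2A, and fitted bidirectionally relative to vehicle.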

[4] = read-out: Alpha-fetoprotein (AFP) gene, AFP (gene 174); assay: LTEA_HepaRG_AFP: Life Technologies and Expression Analysis (LTEA) Assay for Alpha-fetoprotein (AFP) gene using HepaRG (AID 2283472)
Procedure, shortened: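 HepaRG, single lot; 48 h post-plating -> serum-free induction medium; cpd 8-pt, 100 uM top, half-log, 0.5% DMSO, duplicate, 48 h. RNA -> qRT-PCR AFP, norm ACTB/GAPDH/POLR2A. Bidirectional fit vs DMSO.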

[5] = read-out: BCL2L11 (gene 10018); assay: LTEA_HepaRG_BCL2L11: Life Technologies and Expression Analysis (LTEA) Assay for Bcl-2 (BCL2L11) gene using HepaRG (AID 2283473)
Procedure, shortened: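 HepaRG, 48 h exposure, 8-pt half-log series from 100 uM in 0.5% DMSO, duplicates; qRT-PCR (Fluidigm TaqMan) for BCL2L11, housekeeping-normalized; bidirectional curve fit relative to DMSO baseline.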

[6] = read-out: Apolipoprotein A-V (APOA5) gene, APOA5 (gene 116519); assay: LTEA_HepaRG_APOA5: Life Technologies and Expression Analysis (LTEA) Assay for Apolipoprotein A-V (APOA5) gene using HepaRG (AID 2283474)
Procedure, shortened: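 HepaRG, 48 h chemical exposure in serum-free induction medium, 8-pt half-log series (top 100 uM), 0.5% DMSO vehicle, duplicates. Readout: APOA5 mRNA by qRT-PCR, housekeeping-normalized; bidirectional fit vs DMSO baseline.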

[7] = read-out: Apoptosis regulator Bcl-2 (Homo sapiens) (UniProt P10415); assay: LTEA_HepaRG_BCL2: Life Technologies and Expression Analysis (LTEA) Assay for Bcl-2 gene using HepaRG (AID 2283475)
Procedure, shortened: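 HepaRG, plated 48 h then switched to serum-free induction medium; dosed 48 h, 8 conc. (max 100 uM, half-log steps), duplicate, 0.5% DMSO. Lysis in RLT, RNA isolated, TaqMan qRT-PCR for BCL2; ACTB/GAPDH/POLR2A normalisation; bidirectional fit vs DMSO.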

[8] = read-out: Bcl-2 (BID) gene, BID (gene 637); assay: LTEA_HepaRG_BID: Life Technologies and Expression Analysis (LTEA) Assay for Bcl-2 (BID) gene using HepaRG (AID 2283476)
Procedure, shortened: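 Transcript levels of BID, measured by qRT-PCR and normalized to three housekeeping genes, were fitted bidirectionally against DMSO controls. Cells were HepaRG, dosed 48 h at up to 100 uM.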

[9] = read-out: Caspase-3 (Homo sapiens) (UniProt P42574); assay: LTEA_HepaRG_CASP3: Life Technologies and Expression Analysis (LTEA) Assay for cysteine-aspartic acid protease (CASP3) using HepaRG (AID 2283477)
Procedure, shortened: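 HepaRG, 48 h exposure, 8 conc. (top 100 uM, half-log steps, duplicate), 0.5% DMSO vehicle; qRT-PCR of CASP3 transcript, housekeeping-normalised (ACTB/GAPDH/POLR2A); bidirectional curve fit vs DMSO baseline.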

[10] = read-out: Cytochrome P450 (CYP24A1), CYP24A1 (gene 1591); assay: LTEA_HepaRG_CYP24A1: Life Technologies and Expression Analysis (LTEA) Assay for Cytochrome P450 (CYP24A1) using HepaRG (AID 2283478)
Procedure, shortened: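 qRT-PCR read-out: CYP24A1 transcript levels normalized to three housekeeping genes, bidirectional curve fits against 0.5% DMSO baseline. Human HepaRG cells treated 48 h with chemicals at eight concentrations from 100 uM in half-log steps.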

[11] = read-out: Cytochrome P450 (CYP1A2), CYP1A2 (gene 1544); assay: LTEA_HepaRG_CYP1A2: Life Technologies and Expression Analysis (LTEA) Assay for Cytochrome P450 (CYP1A2) using HepaRG (AID 2283479)
Procedure, shortened: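 HepaRG, 48 h exposure, top 100 uM, half-log 8-pt, 0.5% DMSO vehicle, duplicates. Readout: TaqMan qRT-PCR of CYP1A2 mRNA, housekeeping-normalized (ACTB/GAPDH/POLR2A). Gain/loss fit relative to DMSO baseline.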

[12] = read-out: cysteine-aspartic acid protease (CASP8), CASP8 (gene 841); assay: LTEA_HepaRG_CASP8: Life Technologies and Expression Analysis (LTEA) Assay for cysteine-aspartic acid protease (CASP8) using HepaRG (AID 2283480)
Procedure, shortened: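 HepaRG, 48 h exposure, duplicate wells; 8 conc, half-log from 100 uM, 0.5% DMSO. Serum-free induction medium. CASP8 mRNA by TaqMan qRT-PCR, norm. ACTB/GAPDH/POLR2A; gain/loss fitted vs DMSO.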

[13] = read-out: Cytochrome P450 (CYP2B6), CYP2B6 (gene 1555); assay: LTEA_HepaRG_CYP2B6: Life Technologies and Expression Analysis (LTEA) Assay for Cytochrome P450 (CYP2B6) using HepaRG (AID 2283481)
Procedure, shortened: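 Read-out is CYP2B6 mRNA by TaqMan qRT-PCR, normalized to three housekeeping genes and fitted bidirectionally against 0.5% DMSO baseline. Human HepaRG cells received test chemicals for 48 h, top concentration 100 uM, half-log dilutions.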

[14] = read-out: CYP2C8 (gene 1558); assay: LTEA_HepaRG_CYP2C8: Life Technologies and Expression Analysis (LTEA) Assay for CYP2C8 using HepaRG (AID 2283483)
Procedure, shortened: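 CYP2C8 mRNA induction or loss, by qRT-PCR normalized to ACTB/GAPDH/POLR2A, is read in HepaRG cells after 48 h treatment. Concentrations run from 100 uM down in half-log dilutions, with 0.5% DMSO as vehicle and baseline.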

[15] = read-out: CYP2C9 (gene 1559); assay: LTEA_HepaRG_CYP2C9: Life Technologies and Expression Analysis (LTEA) Assay for CYP2C9 using HepaRG (AID 2283484)
Procedure, shortened: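 Cells plated 48 h, switched to serum-free induction medium, then treated in duplicate for 48 h at eight concentrations (max 100 uM, 0.5% DMSO). RNA then analysed by qRT-PCR for CYP2C9; curves fitted in both directions relative to DMSO.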

[16] = read-out: CYP2E1 (gene 1571); assay: LTEA_HepaRG_CYP2E1: Life Technologies and Expression Analysis (LTEA) Assay for CYP2E1 using HepaRG (AID 2283485)
Procedure, shortened: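 Human liver line HepaRG, plated 48 h, then serum-free induction medium + chemical x 48 h; 8-pt CRC from 100 uM, half-log, 0.5% DMSO, n=2. Readout: CYP2E1 mRNA qRT-PCR vs ACTB/GAPDH/POLR2A; bidirectional fit vs DMSO.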

[17] = read-out: CYP4A11 (gene 1579); assay: LTEA_HepaRG_CYP4A11: Life Technologies and Expression Analysis (LTEA) Assay for CYP4A11 using HepaRG (AID 2283486)
Procedure, shortened: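 CYP4A11 transcript levels were quantified by TaqMan qRT-PCR after HepaRG human liver cells were treated for 48 hours with test chemicals (top 100 uM, half-log dilutions, 0.5% DMSO). Gain or loss of signal was fitted relative to DMSO.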

[18] = read-out: DNA damage-inducible transcript 3 (DDIT3), DDIT3 (gene 1649); assay: LTEA_HepaRG_DDIT3: Life Technologies and Expression Analysis (LTEA) Assay for DNA damage-inducible transcript 3 (DDIT3) using HepaRG (AID 2283488)
Procedure, shortened: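 HepaRG plated 48 h, switched to serum-free induction medium, dosed 48 h (100 uM top, half-log, 8 pts, 0.5% DMSO, n=2); RNA isolated; DDIT3 by qRT-PCR; bidirectional curve fit vs DMSO.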

[19] = read-out: Cytochrome P450 2C19 (Homo sapiens) (UniProt P33261); assay: LTEA_HepaRG_CYP2C19: Life Technologies and Expression Analysis (LTEA) Assay for CYP2C19 using HepaRG (AID 2283482)
Procedure, shortened: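 HepaRG, 48 h chemical exposure, 8-pt half-log series from 100 uM in 0.5% DMSO, duplicates. Readout: CYP2C19 mRNA by TaqMan qRT-PCR, housekeeping-normalized. Bidirectional fit vs DMSO baseline; phenobarbital 1mM as induction control.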

[20] = read-out: Cytochrome P450 3A4 (Homo sapiens) (UniProt P08684); assay: LTEA_HepaRG_CYP3A4: Life Technologies and Expression Analysis (LTEA) Assay for CYP3A4 using HepaRG (AID 2283487)
Procedure, shortened: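 In a human hepatic line (HepaRG), duplicate wells were treated 48 h with up to 100 uM chemical in half-log dilutions. Endpoint: CYP3A4 mRNA induction or loss relative to 0.5% DMSO vehicle, by qRT-PCR.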

Measured: AC50

Sequence of Apoptosis regulator Bcl-2 (Homo sapiens) (P10415 whole entry, looked up): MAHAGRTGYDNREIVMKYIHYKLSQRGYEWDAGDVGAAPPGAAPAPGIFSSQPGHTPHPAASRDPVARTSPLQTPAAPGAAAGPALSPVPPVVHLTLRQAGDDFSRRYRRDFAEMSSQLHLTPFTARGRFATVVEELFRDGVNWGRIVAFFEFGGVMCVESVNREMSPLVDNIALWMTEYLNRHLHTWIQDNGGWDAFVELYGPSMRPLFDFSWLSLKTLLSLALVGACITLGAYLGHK
Sequence of Caspase-3 (Homo sapiens) (P42574 whole entry, looked up): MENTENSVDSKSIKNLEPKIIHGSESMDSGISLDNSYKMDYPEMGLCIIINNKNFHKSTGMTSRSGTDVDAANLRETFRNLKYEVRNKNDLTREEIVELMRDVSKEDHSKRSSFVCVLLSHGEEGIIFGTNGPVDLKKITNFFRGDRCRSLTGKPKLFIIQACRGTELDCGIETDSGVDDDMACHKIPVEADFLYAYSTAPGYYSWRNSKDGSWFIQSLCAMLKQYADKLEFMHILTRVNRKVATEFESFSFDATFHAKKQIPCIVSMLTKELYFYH
Sequence of Cytochrome P450 2C19 (Homo sapiens) (P33261 whole entry, looked up): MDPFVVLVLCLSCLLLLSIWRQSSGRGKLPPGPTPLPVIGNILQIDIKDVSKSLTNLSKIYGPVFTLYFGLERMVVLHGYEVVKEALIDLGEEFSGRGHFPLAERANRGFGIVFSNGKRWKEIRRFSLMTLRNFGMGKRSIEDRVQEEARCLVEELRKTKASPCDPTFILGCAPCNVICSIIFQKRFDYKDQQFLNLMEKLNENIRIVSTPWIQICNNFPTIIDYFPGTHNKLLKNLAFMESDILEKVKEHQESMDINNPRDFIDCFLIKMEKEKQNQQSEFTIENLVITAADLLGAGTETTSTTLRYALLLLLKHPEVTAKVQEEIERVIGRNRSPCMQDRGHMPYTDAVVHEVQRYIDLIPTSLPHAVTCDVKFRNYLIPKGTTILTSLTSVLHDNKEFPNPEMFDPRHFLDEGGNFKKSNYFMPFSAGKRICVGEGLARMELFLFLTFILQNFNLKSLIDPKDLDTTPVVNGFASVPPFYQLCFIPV
Sequence of Cytochrome P450 3A4 (Homo sapiens) (P08684 whole entry, looked up): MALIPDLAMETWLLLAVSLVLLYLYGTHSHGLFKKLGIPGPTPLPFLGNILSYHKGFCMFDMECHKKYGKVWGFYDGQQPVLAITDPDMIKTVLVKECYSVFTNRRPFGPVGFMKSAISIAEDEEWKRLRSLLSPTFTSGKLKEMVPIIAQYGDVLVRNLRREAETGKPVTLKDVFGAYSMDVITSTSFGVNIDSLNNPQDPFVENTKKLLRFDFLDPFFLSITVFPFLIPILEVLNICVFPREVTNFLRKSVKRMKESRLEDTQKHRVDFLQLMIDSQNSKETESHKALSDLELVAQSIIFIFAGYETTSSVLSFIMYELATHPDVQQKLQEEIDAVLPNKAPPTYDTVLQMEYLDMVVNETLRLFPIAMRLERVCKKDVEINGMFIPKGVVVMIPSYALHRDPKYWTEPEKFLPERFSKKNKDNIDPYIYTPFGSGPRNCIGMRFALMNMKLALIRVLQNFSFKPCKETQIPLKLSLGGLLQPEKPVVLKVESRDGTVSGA

O=C(c1ccc(OCCN2CCCCC2)cc1)c1c(-c2ccc(O)cc2)sc2cc(O)ccc12
inactive: [1] | [2] | [4] | [5] | [6] | [7] | [8] | [9] | [10] | [11] | [14] | [17]
active: [3] 67.7 µM | [12] 73.3 µM | [13] 80.5 µM | [15] 50 µM | [16] 69.1 µM | [18] 83.3 µM

C=C(C)C(N)=O
inactive: [1] | [2] | [3] | [4] | [5] | [6] | [7] | [8] | [9] | [10] | [11] | [12] | [13] | [19] | [14] | [15] | [16] | [17] | [20] | [18]

CC/C(=C(\c1ccccc1)c1ccc(OCCN(C)C)cc1)c1ccccc1
inactive: [1] | [2] | [3] | [5] | [6] | [7] | [8] | [9] | [10] | [11] | [13] | [19] | [14] | [20]
active: [3] 71.2 µM | [4] 22.4 µM and 27 µM | [5] 74.6 µM | [8] 92.5 µM | [9] 66.4 µM | [11] 11.9 µM | [12] 72.5 µM and 77.4 µM | [16] 17 µM and 23.7 µM | [17] 19.7 µM and 22.4 µM | [18] 64.7 µM and 72.2 µM
